Experimental findings from ChEMBL document CHEMBL3988442, “University of Dundee, Small-Polar-MMV Screening Library” (2021) are described below.

The structures appear in SMILES notation. For part of these data: Results with a measured potency or affinity are listed apart.

Common to all, as to design: scale not given: direction of the effect not stated beside the values
Assay [1] deals with Protein translocase subunit SecA (Escherichia coli (strain K12)) (UniProt P10408). Briefly: Assay to Identify E. coli SecA ATPase Inhibitors. Particulars: 30 µM. Format: functional.
For assay [2], the target named is T1, Ubiquitin-activating enzyme e1, putative (Leishmania donovani (strain BPK282A1)) (UniProt E9BSI1).
T1 sequence (whole entry): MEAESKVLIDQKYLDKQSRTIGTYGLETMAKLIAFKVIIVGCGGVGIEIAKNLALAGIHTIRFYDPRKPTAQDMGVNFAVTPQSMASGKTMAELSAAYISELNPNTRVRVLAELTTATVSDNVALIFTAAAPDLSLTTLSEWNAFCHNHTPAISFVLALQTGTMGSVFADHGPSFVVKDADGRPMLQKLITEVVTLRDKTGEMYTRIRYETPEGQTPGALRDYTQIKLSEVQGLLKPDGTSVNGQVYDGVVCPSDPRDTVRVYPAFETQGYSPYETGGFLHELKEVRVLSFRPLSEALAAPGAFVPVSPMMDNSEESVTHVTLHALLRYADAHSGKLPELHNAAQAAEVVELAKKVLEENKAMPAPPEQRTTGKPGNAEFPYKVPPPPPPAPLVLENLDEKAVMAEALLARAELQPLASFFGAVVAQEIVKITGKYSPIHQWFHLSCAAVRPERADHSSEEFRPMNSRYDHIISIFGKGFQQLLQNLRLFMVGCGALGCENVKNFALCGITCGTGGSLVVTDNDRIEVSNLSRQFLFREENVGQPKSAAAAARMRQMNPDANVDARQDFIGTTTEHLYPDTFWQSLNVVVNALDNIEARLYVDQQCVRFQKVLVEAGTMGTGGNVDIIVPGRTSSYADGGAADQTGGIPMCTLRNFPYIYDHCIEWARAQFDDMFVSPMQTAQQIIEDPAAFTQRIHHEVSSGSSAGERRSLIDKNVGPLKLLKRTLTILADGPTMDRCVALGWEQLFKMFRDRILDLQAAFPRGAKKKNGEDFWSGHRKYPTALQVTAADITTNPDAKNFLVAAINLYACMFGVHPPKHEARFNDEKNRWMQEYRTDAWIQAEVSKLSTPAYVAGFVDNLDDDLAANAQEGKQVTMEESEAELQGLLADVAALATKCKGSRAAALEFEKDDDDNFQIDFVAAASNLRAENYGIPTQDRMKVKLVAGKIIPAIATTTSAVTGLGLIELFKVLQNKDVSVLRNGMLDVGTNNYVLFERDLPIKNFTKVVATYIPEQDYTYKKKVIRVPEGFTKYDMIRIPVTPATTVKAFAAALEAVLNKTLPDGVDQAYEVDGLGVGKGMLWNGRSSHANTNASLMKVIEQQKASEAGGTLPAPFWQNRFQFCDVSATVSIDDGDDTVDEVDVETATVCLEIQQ
Briefly: Leishmania donovani Ubiquitin Activating Enzyme (LdE1). Format: functional. Particulars: 30 µM.

The target in assay [3] is Sialic acid-binding Ig-like lectin 9 (Homo sapiens) (UniProt Q9Y336). Briefly: Hs-Siglec9 ALPHAscreen SOP 20170721. Particulars: 10 µM. In general terms: In Alpha technology, singlet oxygen from a donor bead excites a nearby acceptor bead.
Assay [4] has as its system Trypanosoma cruzi. Kind of assay: Trypanosoma cruzi phosphomannomutase and mannose-1-phosphate guanylyltransferase assay. In kind it is functional. Particulars: 10 µM.
Assay [5] has as its target T2, Arginase-2, mitochondrial (Homo sapiens) (UniProt P78540).
T2 sequence (whole entry): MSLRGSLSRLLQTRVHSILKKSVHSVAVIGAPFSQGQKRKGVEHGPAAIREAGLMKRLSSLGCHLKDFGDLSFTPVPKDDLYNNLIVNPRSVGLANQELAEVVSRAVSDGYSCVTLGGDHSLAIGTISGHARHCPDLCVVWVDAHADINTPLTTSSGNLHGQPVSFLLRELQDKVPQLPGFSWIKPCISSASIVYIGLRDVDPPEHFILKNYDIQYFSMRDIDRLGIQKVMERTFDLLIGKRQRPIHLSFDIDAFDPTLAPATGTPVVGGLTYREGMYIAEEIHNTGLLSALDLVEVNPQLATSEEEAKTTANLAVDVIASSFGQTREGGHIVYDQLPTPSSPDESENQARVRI
Briefly: in vitro enzyme assay to detect the production of urea directly proportional to the activity of Arginase II. Also: in the data most compounds retested in dose-response had high values. In kind it is functional. The note with it: 33.3 µM.

For assay [6], the target named is T3, Proteasome subunit beta (Trypanosoma cruzi) (UniProt O96673).
T3 sequence (whole entry): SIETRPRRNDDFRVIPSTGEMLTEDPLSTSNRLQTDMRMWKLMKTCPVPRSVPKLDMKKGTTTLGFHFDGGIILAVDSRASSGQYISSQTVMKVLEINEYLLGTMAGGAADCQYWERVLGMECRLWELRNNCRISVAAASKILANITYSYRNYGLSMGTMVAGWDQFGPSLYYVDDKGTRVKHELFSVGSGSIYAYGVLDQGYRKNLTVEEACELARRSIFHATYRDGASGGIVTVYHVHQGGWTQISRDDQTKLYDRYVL
Briefly: Trypanosoma cruzi proteasome chymotrypsin-like activity (TcProtChymo) assay. Also: in the data most compounds retested in dose-response had high values. Format: functional. Particulars: 9.37 µM.

The species named for assay [7] is Homo sapiens. Kind of assay: To identify inhibition of the IFN signalling (Jak-Stat) pathway via expression of an eGFP reporter gene under the control of an IFN-stimulated response element (ISRE) containing MxA promoter. In kind it is functional. Particulars: 30 µM.
Assay [8] concerns the target T4, Tyrosyl-tRNA synthetase, putative (Trypanosoma cruzi (strain CL Brener)) (UniProt Q4DSP6).
T4 sequence (whole entry): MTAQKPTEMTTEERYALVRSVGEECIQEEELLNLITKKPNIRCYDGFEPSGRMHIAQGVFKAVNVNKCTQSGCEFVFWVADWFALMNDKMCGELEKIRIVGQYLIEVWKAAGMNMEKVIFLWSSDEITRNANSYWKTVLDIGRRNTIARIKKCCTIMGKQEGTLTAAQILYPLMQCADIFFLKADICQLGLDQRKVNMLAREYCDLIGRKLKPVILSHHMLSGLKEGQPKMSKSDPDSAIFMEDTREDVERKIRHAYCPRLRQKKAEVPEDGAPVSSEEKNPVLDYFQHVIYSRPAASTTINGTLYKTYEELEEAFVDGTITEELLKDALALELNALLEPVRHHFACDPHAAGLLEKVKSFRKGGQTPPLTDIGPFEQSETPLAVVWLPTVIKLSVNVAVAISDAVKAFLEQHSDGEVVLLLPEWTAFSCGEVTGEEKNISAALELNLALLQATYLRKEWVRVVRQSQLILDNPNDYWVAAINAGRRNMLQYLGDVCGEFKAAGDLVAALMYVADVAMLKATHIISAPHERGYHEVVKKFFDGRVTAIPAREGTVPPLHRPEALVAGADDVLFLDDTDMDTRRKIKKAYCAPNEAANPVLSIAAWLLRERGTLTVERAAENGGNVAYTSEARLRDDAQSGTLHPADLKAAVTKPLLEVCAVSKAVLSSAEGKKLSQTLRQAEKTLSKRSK
Kind of assay: Trypanosoma cruzi tyrosyl tRNA synthetase (TcYRS) _High Tyrosine SOP. Also: in the data most compounds retested in dose-response had high values. Particulars: 30 µM. In kind it is functional.

The target in assay [9] is T4, Tyrosyl-tRNA synthetase, putative (Trypanosoma cruzi (strain CL Brener)). Briefly: Trypanosoma cruzi tyrosyl tRNA synthetase (TcYRS) SOP. Format: functional. The note with it: 30 µM.
Assay [10] concerns the target Chromo domain-containing protein 1 (Saccharomyces cerevisiae (strain ATCC 204508 / S288c) (Baker's yeast)) (UniProt P32657). Briefly: ScCHD-1 Enzyme Inhibition Assay. Also: in the data most compounds retested in dose-response had high values. The note with it: 30 µM. In kind it is functional.

Chromo domain-containing protein 1 (Saccharomyces cerevisiae (strain ATCC 204508 / S288c) (Baker's yeast)), sequence (P32657 whole entry, the tested form may be a part): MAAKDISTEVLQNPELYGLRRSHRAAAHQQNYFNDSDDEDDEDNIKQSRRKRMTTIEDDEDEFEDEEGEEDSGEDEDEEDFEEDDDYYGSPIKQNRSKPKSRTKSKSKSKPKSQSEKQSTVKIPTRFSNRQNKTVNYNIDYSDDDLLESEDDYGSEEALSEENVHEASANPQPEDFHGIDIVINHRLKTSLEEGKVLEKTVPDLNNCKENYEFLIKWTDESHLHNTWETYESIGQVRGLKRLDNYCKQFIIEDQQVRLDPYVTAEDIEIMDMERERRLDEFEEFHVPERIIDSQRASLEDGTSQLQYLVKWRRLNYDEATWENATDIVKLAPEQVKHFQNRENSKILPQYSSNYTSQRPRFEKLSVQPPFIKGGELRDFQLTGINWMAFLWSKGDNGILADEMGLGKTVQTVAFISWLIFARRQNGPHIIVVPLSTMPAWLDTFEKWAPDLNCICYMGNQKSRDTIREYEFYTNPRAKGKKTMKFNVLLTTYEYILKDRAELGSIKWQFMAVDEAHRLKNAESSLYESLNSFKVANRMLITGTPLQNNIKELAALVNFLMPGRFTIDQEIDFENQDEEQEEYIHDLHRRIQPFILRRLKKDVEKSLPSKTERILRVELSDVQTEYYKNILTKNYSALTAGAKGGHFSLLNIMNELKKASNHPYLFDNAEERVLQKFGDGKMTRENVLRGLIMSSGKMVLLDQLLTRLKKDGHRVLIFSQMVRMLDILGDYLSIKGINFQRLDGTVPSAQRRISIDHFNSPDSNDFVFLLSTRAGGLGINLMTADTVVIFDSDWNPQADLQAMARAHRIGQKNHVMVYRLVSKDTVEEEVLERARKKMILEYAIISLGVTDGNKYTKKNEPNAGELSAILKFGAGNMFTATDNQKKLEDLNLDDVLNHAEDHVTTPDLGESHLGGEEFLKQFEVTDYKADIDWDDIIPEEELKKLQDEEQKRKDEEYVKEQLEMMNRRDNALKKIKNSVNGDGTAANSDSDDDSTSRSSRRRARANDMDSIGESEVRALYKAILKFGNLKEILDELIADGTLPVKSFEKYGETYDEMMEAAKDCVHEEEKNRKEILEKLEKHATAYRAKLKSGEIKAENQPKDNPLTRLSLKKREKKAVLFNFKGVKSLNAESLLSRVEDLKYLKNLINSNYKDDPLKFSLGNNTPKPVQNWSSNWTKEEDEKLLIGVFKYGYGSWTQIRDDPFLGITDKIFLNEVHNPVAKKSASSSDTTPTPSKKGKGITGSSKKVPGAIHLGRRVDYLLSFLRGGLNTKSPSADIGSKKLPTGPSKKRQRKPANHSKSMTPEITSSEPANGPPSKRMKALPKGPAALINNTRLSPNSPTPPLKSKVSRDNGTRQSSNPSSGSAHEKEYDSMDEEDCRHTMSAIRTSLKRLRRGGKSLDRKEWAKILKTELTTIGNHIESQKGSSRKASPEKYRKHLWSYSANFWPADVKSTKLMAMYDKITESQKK
Sialic acid-binding Ig-like lectin 9 (Homo sapiens), sequence (Q9Y336 whole entry): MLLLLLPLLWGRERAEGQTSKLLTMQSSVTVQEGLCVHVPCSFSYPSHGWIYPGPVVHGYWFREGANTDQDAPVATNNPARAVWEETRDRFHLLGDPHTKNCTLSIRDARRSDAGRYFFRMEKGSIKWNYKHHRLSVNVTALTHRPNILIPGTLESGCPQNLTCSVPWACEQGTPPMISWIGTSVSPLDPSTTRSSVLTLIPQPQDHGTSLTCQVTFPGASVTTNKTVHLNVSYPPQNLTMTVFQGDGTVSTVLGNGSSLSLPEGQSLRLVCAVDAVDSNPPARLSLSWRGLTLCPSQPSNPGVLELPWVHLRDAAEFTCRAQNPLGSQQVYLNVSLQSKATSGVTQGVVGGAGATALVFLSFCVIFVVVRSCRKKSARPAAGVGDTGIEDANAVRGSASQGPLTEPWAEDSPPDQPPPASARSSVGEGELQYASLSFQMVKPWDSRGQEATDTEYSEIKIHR
Protein translocase subunit SecA (Escherichia coli (strain K12)), sequence (P10408 whole entry): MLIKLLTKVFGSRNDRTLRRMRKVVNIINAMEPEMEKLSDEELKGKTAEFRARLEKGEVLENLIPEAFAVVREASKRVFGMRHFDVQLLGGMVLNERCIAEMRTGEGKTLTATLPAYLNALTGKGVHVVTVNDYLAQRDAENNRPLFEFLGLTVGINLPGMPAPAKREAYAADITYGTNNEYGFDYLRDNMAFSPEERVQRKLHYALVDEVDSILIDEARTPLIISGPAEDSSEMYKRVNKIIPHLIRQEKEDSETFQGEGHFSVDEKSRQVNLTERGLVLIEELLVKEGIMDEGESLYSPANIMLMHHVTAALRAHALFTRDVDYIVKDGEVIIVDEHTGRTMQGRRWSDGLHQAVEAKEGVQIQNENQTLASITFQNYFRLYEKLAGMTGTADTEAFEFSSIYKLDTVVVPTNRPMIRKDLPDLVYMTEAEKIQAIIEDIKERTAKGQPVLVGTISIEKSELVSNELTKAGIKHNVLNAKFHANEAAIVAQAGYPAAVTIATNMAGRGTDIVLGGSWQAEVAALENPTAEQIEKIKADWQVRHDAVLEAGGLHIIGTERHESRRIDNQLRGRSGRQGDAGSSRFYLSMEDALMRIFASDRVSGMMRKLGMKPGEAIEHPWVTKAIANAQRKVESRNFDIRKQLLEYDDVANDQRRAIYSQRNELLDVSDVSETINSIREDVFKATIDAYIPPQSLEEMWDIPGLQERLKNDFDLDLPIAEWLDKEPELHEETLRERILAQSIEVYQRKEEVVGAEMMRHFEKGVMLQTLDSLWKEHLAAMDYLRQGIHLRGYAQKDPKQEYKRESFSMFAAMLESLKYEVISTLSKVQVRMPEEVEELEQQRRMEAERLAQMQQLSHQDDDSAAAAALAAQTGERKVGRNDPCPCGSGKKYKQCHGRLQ

Consider `CCNC(=O)N1CCN(C(=O)c2cc(Cl)cc3cccnc23)CC1`, for which the Percent Effect in assay [1] is -1.06%; in assay [2] it was 0%; in assay [3], 3.31%; in assay [4], -1.03%; in assay [5] it was 3.28%; in [6], 7.93%. For the same compound, the Percent Effect in assay [7] was 6.48%; in [8] it was -0.478%; in assay [9], -1.21%; in [10] it was 2.64%.

Take `COc1cccc2c1OCC(C(=O)N1CCN(S(C)(=O)=O)CC1)C2` (stereo not given): the Percent Effect was -5.76% in assay [1]; 16.2% in [2]; 16.9% in assay [3]; 6.69% in assay [4]; 11.5% in assay [5]; 9.25% in [6]. The Percent Effect in assay [7] is 11.4%; in [8] it was 7.98%; in assay [9], 17.1%; in assay [10], -8.92%.

On to `Cc1csc(Nc2nccnc2C2CCCN2C(=O)C(C)C)n1` (stereo not given), for which the Percent Effect in assay [1] is 1.4%; in [2], 14.7%; in assay [3], -6.58%; in [4] it was -4.34%; in assay [5] it was -0.885%; in assay [6], 9.69%. In addition, the Percent Effect was 5.46% in assay [7], 2.12% in assay [8], 10% in assay [9] and -21.8% in assay [10].

With `O=C(NCc1nn(-c2ccccc2)c2c1CCC2)NC1CC1`, the Percent Effect was -4.01% in [1]; 2.56% in assay [2]; 9.31% in assay [3]; 0.469% in assay [4]; 2.05% in assay [5]; 2.65% in assay [6]. Also, the Percent Effect in assay [7] was -3.46%; in assay [8], 1.44%; in assay [9], 8.43%; in assay [10], -1.68%.

`COc1ccccc1OCC(=O)NS(=O)(=O)c1ccc(C)s1`: the Percent Effect in assay [1] is -1.64%; in assay [2], 5.2%; in assay [3], 0.674%; in [4], -0.746%; in assay [5], 7.58%; in assay [6], 6.49%. Moreover, the Percent Effect in [7] was 5.05%; in assay [8], 0.98%; in assay [9] it was 16.5%; in [10], -3.45%.

Regarding `CC(C)(C)c1cn2nc(N3CCCC3Cn3cncn3)sc2n1` (stereo not given), the Percent Effect is 0.788% in assay [1]; 17.9% in assay [2]; -6.25% in assay [3]; 2.72% in assay [4]; 6.15% in assay [5]; 17.1% in assay [6]. Also, the Percent Effect in assay [7] was 12.8%; in assay [8] it was 3.35%; in [9], 20.5%; in [10] it was -6.04%.

Consider `COCCc1noc(CN2CCCC2c2c(C)nn(C)c2C)n1` (stereo not given), for which the Percent Effect in assay [1] is -3.14%; in assay [2] it was 0%; in [3], 5.73%; in [4], 5.22%; in assay [5], -0.887%; in [6], 3.14%. Further, the Percent Effect in assay [7] was -16.4%; in assay [8], 1.58%; in assay [9] it was 2.56%; in assay [10] it was -6.66%.

As for `Cn1c(Cn2cccn2)nnc1C1CCCN(c2ccncc2F)C1` (stereo not given), the Percent Effect was -3.83% in [1]; 10.8% in assay [2]; 2.04% in assay [3]; -2.62% in assay [4]; 0.35% in assay [5]; 12% in [6]. The Percent Effect in assay [7] came out at 27.1%; in assay [8] it was 2.66%; in assay [9], 12.2%; in assay [10] it was 0.18%.

In the case of `Cc1cnc(CN(C)C2CCN(Cc3nc4ccccc4n3C)C2)o1` (stereo not given), the Percent Effect in [1] was -2.3%; in [2] it was 16%; in [3], -6.81%; in assay [4], 3.21%; in assay [5], -4.43%; in [6] it was 22.6%. Moreover, the Percent Effect in assay [7] was -0.979%; in [8], 14.2%; in assay [9] it was 17.9%; in assay [10] it was -12.5%.

Consider `Cc1nc(C)n(CC2CCCN2Cc2cn3c(C)cccc3n2)n1` (stereo not given), for which the Percent Effect in assay [1] is -1.02%; in assay [2], 2.67%; in assay [3], 7.22%; in assay [4], 4.62%; in [5] it was 2.66%; in assay [6], 8.4%. Also, the Percent Effect in assay [7] was -19.9%; in [8], 1.58%; in [9], 5.13%; in [10] it was -11.6%.

For the compound `c1cnn(CC2CCCCN2Cc2cn3ccsc3n2)c1` (stereo not given), the Percent Effect in [1] is -2.05%; in [2], 10.3%; in assay [3], 13.3%; in assay [4], 9.67%; in [5], 0%; in assay [6], 9.98%. The Percent Effect in [7] was 15.8%; in assay [8] it was 10.1%; in [9], 18.1%; in [10], -1.18%.

`CC(c1cccc(S(N)(=O)=O)c1)N(C)CCc1ccccc1` (stereo not given): the Percent Effect in assay [1] was -0.406%; in assay [2] it was 20.8%; in [3], -4.37%; in assay [4] it was -0.933%; in assay [5], -4.3%; in [6], 10.9%. Moreover, the Percent Effect in assay [7] was 13.6%; in [8], 6.86%; in [9], 16.5%; in assay [10] it was -9.02%.
